Data as given in PubChem BioAssay (EPA / NIEHS).
Records with an inconclusive call do not appear. Active and inactive are the calls of the source. The calls were made as follows: active = hit-call score of the fitted dose curve at least 0.9, where 1 is the maximum; inconclusive = response in the unintended direction; inactive = score below 0.9.

Test system: not listed separately
Assay: ACEA_ER_AUC_viability: ACEA Biosciences xCELLigence Real-Time Cell Analysis on Estrogen Receptor Agonism for Viability (AID 2283782);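 also: continuous compound exposure with impedance area under curve over 80 h; hit means loss of impedance signal meaning reduced cell growth or viability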
Summary of the method: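 T47D cells preconditioned in phenol red-free RPMI with charcoal-stripped FBS, then dosed with 8-point 1:4 series from 100 uM (up to 0.5% DMSO). Impedance monitored up to ~80 h; area-under-curve loss versus DMSO taken as viability.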

Compound | outcome | AC50
CCCCCc1ccc(Cl)cc1 | inactive | 
CC(C)CC(O)Cc1ccccc1 (stereo not given) | inactive | 
CO[Si](OC)(OC)c1ccccc1 | inactive | 
C=CC(C)(CCC=C(C)C)OC(=O)CC(C)C (stereo not given) | inactive | 
CN(C)c1ccc(N=Nc2ccccc2C(=O)O)cc1 |  | 11.8 µM (active)
CCc1c(C(=O)O)c(=O)cnn1-c1ccc(Cl)cc1 |  | 31.4 µM (active)
C=CCOCC(O)CCl (stereo not given) | inactive | 
Oc1ccc(Cl)cc1Cc1cc(Cl)ccc1O |  | 17.7 µM (active)
CCCCCCC(O)CO (stereo not given) |  | 40 µM (active)
CC(C)(C)c1ccc(-c2ccc(C(C)(C)C)cc2)cc1 | inactive | 
CNC(=S)N(C)C | inactive | 
O=C(Nc1ccccc1SSc1ccccc1NC(=O)c1ccccc1)c1ccccc1 |  | 77.7 µM (active)
Cc1ccc2oc(=O)ccc2c1 | inactive | 
CC=C1CC2C=CC1C2 (stereo not given) | inactive | 
OCCCS |  | 44.4 µM (active)
CC(C)(C)c1ccc(OC(=O)c2ccccc2O)cc1 |  | 66.2 µM (active)

Compound | outcome | AC50
CCCC(=O)OCc1ccccc1 | inactive | 
Nc1ccc(N)c(Cl)c1 |  | 67.8 µM (active)
O=C1CCCN1CCO | inactive | 
NC(=O)c1ccccc1O | inactive | 
C1=Cc2ccccc2C1 | inactive | 
CCCCC/C=C\CCC=O | inactive | 
CC(C)c1ccc2c(C(C)C)cc(C(C)C)c(S(=O)(=O)O)c2c1 | inactive | 
CC1(C)S[C@@H]2[C@H](NC(=O)COc3ccccc3)C(=O)N2[C@H]1C(=O)O | inactive | 
Cc1ccc(OC(=O)CC(C)C)cc1 |  | 73.8 µM (active)
C1=CCCC1 | inactive | 
CC(CC=O)CCCC(C)(C)O (stereo not given) | inactive | 
CCCc1ccc(OC)cc1 | inactive | 
CC(C)C1=CC2=CC[C@@H]3[C@](C)(CCC[C@@]3(C)C(=O)O)[C@H]2CC1 | inactive | 
CC(C)CCCC(C)CC=O (stereo not given) | inactive | 
CCCNC(=O)NS(=O)(=O)c1ccc(Cl)cc1 | inactive | 
CC/C=C\C/C=C\C/C=C\CCCCCCCC(=O)O | inactive | 

Biological target: AR (gene 367) (UniProt P10275)
Assay: ACEA_AR_agonist_80hr: ACEA Biosciences xCELLigence Real-Time Cell Analysis on Androgen Receptor Agonism for Proliferation (AID 2283783);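 also: hits increase impedance growth signal above DMSO baseline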
Summary of the method: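 Proliferation of 22Rv1 prostate cancer cells tracked by electrical impedance, endpoint taken at 80 hours after dosing. Eight-point 1:4 dilutions from 100 uM maximum final, duplicate; testosterone and MG132 as positive controls, assay media as negative.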

AR (gene 367), sequence (P10275 whole entry, looked up): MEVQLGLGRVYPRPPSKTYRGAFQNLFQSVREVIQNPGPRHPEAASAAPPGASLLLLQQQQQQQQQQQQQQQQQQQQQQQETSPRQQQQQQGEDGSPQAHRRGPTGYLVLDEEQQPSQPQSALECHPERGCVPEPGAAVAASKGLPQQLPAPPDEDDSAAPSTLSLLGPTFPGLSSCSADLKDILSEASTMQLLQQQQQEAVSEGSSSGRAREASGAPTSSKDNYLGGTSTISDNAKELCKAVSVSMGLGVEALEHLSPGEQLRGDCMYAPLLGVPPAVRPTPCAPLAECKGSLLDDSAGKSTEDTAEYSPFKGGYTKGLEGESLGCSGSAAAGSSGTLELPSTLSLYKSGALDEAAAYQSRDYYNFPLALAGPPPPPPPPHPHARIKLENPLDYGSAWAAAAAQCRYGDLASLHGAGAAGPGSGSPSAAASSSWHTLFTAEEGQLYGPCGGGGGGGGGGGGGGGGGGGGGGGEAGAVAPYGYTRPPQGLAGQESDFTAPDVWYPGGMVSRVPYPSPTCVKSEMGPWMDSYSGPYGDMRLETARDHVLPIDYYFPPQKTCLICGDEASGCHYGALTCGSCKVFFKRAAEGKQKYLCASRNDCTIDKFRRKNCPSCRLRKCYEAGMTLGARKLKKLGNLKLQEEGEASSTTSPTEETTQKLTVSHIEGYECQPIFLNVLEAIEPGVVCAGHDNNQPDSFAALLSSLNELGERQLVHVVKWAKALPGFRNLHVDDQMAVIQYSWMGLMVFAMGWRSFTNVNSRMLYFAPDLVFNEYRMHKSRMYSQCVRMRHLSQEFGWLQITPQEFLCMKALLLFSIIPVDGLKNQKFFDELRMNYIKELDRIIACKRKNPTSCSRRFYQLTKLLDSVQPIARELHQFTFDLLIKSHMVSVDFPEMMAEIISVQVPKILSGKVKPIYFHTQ

Compound | outcome
Oc1ccc(Cl)cc1Cc1cc(Cl)ccc1O | inactive
CC(C)c1ccc2cc(C(C)C)ccc2c1 | inactive
CCCCC/C=C\CCC=O | inactive
CC(C)c1ccc2c(C(C)C)cc(C(C)C)c(S(=O)(=O)O)c2c1 | inactive
CC(CC=O)CCCC(C)(C)O (stereo not given) | inactive
CCCc1ccc(OC)cc1 | inactive

Biological target: AR (gene 367) (UniProt P10275)
Assay: ACEA_AR_antagonist_80hr: ACEA Biosciences xCELLigence Real-Time Cell Analysis on Androgen Receptor Antagonism for Proliferation (AID 2283787);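 also: 22Rv1 human prostate cancer cells with growth followed by electrical impedance; hits lower the impedance growth signal relative to DMSO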
Summary of the method: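 22Rv1 cells in assay medium, growth tracked by electrical impedance; compounds eight-point 1:4 dilutions from 100 uM final, duplicate plates. Endpoint at 80 h; loss of signal versus DMSO.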

Compound | AC50 | outcome
O=c1cc(-c2ccccc2)oc2ccccc12 | 0.0284 µM (active) | 
Oc1ccc(Cl)cc1Cc1cc(Cl)ccc1O | 10.2 µM (active) | 
CC(C)=CCC[C@H](C)CCO |  | inactive
CC(C)(C)c1ccc(-c2ccc(C(C)(C)C)cc2)cc1 |  | inactive
CC(C)c1ccc2cc(C(C)C)ccc2c1 |  | inactive
CCCCC/C=C\CCC=O |  | inactive
CCCc1ccc(OC)cc1 |  | inactive
